A short description of test [1]: S16 Schwann cell viability assay (CellTiter-Glo assay) (AID 624031). Note: nearly all actives have a fitted effect of over 70% in size. Note: potency is the fitted concentration of half-maximal effect. Summed up:
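CellTiter-Glo ATP luminescence counter-screen in untransfected S16 rat Schwann cells, 24h compound exposure at 37 degree Celsius after overnight seeding (500-750 cells/well); response scaled between cell-free wells and DMSO (0% activity), curves classed by r2 and magnitude.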
On the technique in general: ATP-based viability assays read luminescence as a measure of living cells.

A short description of test [2]: S16 Schwann cell PMP22 intronic element firefly luciferase assay (AID 624032). Note: nearly all actives have a fitted effect of over 30% in size. Note: potency is the fitted concentration of half-maximal effect. The essentials: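 Rat S16 Schwann cells stably carrying a PMP22 intronic element-driven Fluc reporter were seeded overnight, then exposed to compounds for 24 h at 37 °C. Luminescence was normalized to PTC124 (positive control) and DMSO (0% activity).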
The nature of test [3]: S16 Schwann cell PMP22 intronic element beta-lactamase assay (AID 624044; calls by dose curve; note: nearly all actives have a fitted effect of over 15% in size; note: potency is the fitted concentration of half-maximal effect). The essentials: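 Beta-lactamase reporter under a PMP22 intronic regulatory element in stable S16 rat Schwann cells; 24 h compound exposure. 460 nm blue signal normalized between DMSO (0%) and potassium clavulanate, with 535 nm FRET tracking viability; curves classed by r2 and response.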
For test [4], the target named is Glutaminase kidney isoform, mitochondrial (Homo sapiens) (UniProt O94925). The experiment in a line: qHTS for Inhibitors of Glutaminase (GLS): LOPAC Validation (AID 624146). Note: potency is the fitted concentration of half-maximal effect; nearly all actives have a fitted effect of over 60% in size. The following applies: glutaminase enzyme activity inhibition. The essentials:
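Two-point fluorescence kinetic (t0, 30 min RT) for hKGA; glutamate detected via glutamate oxidase–HRP–Amplex Red. Substrate: 1 mM L-glutamine solution; buffer 45 mM KH2PO4, pH 8.2.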
For orientation: In qHTS, concentration-response curves come from the screen itself.

In test [5] the target is Glucagon-like peptide 1 receptor (Homo sapiens) (UniProt P43220). The experiment in a line: qHTS of GLP-1 Receptor Agonists: LOPAC Validation (AID 624148).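 Note: higher luminescence signal means agonism.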 The essentials: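 HEK293 cells stably co-expressing a cAMP-responsive luciferase reporter and a hypersensitive GLP-1R were plated 12 h at 37 °C and exposed to compounds for 4-6 hr at 37 °C, 5% CO2. Luminescence was read 12 min after adding detection reagent.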

Test [6] in a line: qHTS of Nrf2 Activators: LOPAC Validation (AID 624149). The essentials:
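Cells (AREc32_Fluc) are plated at 1000 per well in OPTI-MEM containing 5% FBS and left overnight. Compounds are pinned in and incubated 24 hr at 37 deg C, and firefly luciferase is detected with Steady-Glo.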

A short description of test [7]: HTS Assay for Allosteric Antagonists of the Human D2 Dopamine Receptor: Hit Validation in HTRF (AID 624455).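 Note: stable D1 dopamine receptor cell line scored for blocking the D1 response.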 Summed up: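 Inhibition of the D1-mediated response is measured by HTRF in cells that stably express the D1 dopamine receptor. Compounds reaching this step are hits from calcium-flux antagonism testing at EC80 dopamine in inducible Hek293 Trex D2 cells.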
For orientation: In TR-FRET formats the signal depends on donor and acceptor labels being close together.

Inconclusive results are not listed. Calls of active or inactive are those of the source. Unless noted, calls come from the whole dose curve; as a rule, active = well fitted curve in the direction sought with a large enough effect; inconclusive = small, poorly fitted or top-dose-only effect, or another doubt; inactive = no such curve, though single readings can be large; an effect the other way counts as inactive or inconclusive.

Sequence of Glutaminase kidney isoform, mitochondrial (Homo sapiens) (O94925 whole entry, looked up, canonical isoform): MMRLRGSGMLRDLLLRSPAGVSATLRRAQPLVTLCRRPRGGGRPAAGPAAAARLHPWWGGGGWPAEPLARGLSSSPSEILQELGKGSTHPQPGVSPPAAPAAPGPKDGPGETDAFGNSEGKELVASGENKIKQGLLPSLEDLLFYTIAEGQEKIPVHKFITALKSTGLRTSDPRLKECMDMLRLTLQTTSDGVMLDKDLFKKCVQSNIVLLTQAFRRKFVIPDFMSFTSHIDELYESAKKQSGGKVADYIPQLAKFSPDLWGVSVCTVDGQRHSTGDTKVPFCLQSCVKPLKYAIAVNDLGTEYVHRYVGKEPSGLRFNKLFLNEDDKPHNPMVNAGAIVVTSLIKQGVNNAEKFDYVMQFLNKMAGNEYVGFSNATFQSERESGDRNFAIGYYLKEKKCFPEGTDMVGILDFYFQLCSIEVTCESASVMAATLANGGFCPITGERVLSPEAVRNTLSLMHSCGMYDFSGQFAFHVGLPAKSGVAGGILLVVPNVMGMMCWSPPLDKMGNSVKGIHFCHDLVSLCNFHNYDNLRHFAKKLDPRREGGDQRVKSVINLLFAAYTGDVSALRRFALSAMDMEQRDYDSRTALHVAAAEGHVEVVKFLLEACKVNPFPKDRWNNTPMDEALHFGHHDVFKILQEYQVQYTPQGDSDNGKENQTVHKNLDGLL
Sequence of Glucagon-like peptide 1 receptor (Homo sapiens) (P43220 whole entry, looked up): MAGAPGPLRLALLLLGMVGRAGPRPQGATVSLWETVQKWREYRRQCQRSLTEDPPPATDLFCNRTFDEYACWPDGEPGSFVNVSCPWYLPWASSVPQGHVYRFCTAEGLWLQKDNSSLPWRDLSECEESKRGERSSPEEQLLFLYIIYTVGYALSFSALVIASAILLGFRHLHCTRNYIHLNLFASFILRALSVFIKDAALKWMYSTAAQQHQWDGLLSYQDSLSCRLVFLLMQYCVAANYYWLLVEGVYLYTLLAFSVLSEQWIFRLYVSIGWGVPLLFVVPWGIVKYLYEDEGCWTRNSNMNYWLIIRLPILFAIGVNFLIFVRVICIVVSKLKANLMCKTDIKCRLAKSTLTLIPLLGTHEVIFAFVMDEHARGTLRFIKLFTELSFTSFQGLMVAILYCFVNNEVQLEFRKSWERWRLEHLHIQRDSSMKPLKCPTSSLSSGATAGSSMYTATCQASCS

On to `CCCCCCCCCCCCCCCC(=O)OCC(COC(=O)CCCCCCCCCCCCCCC)OC(=O)CCCCCCCCCCCCCCC`, for which the Potency result in test [1], in test [2] and in test [3] was “inactive” throughout.

With `CCCCCCCC(=O)O`, the Potency entry in test [1] and in test [2] was “inactive” throughout.

For `COC(=O)CCC(=O)CN`, the Potency result in test [1] and in test [2] was “inactive” in each case.

Regarding `C[C@@H]1CCC2[C@@H](C)[C@@H](O)O[C@@H]3O[C@@]4(C)CC[C@@H]1[C@@]23OO4` (some centres not stated), the Potency entry in test [1] and in test [3] was “inactive” each time. For the same compound, the Potency in test [2] was 1.02 µM (active).

On to `Clc1cc(Cl)c(OCC#CI)cc1Cl`, for which the Potency in test [1] was 25.6 µM (active); in test [2] it was 28.7 µM (active).

For `CCCCCCCCCCCC[n+]1ccc2ccccc2c1`, the Potency in test [1] is 16.1 µM (active); in test [2] it was 0.907 µM (active); in test [3] it was 19.9 µM (active).

As for `CCCC(=O)O[C@]1(C(=O)CCl)[C@H](C)C[C@@H]2[C@H]3CCC4=CC(=O)C=C[C@]4(C)[C@@]3(F)C(=O)C[C@@]21C`, the Potency entry in test [1], in test [2] and in test [3] was “inactive” throughout.

As to `CCN(CC)Cc1cc(Nc2ccnc3cc(Cl)ccc23)ccc1O`, in test [1], the Potency result is “inactive”.

As for `O=C(COc1ccc(Cl)cc1)OCCNC12CC3CC(CC(C3)C1)C2`, the Potency entry in test [1], in test [2] and in test [3] was “inactive” in each case.

As for `CC(C(=O)O)c1ccc(N2Cc3ccccc3C2=O)cc1` (configuration not stated), the Potency entry in test [1], in test [2] and in test [3] was “inactive” in each case.

As to `C[C@]12O[C@H](C[C@]1(O)CO)n1c3ccccc3c3c4c(c5c6ccccc6n2c5c31)CNC4=O`, the Potency in test [1] is 10.2 µM (active).

Turning to `CCNC(=O)[C@@H]1CCCN1C(=O)[C@H](CCCN=C(N)N)NC(=O)[C@H](CC(C)C)NC(=O)[C@@H](Cc1c[nH]c2ccccc12)NC(=O)[C@H](Cc1ccc(O)cc1)NC(=O)[C@H](CO)NC(=O)[C@H](Cc1c[nH]c2ccccc12)NC(=O)[C@H](Cc1cnc[nH]1)NC(=O)[C@@H]1CCC(=O)N1`, the Potency is 6.42 µM (active) in test [1], 4.55 µM (active) in test [2] and 22.4 µM (active) in test [3].

Turning to `CC1=C(/C=C/C(C)=C/C=C/C(C)=C/CO)C(C)(C)CCC1`, the Potency entry in test [1] is “inactive”.

As to `CC(C)(C)NC(=O)[C@@H]1C[C@@H]2CCCC[C@@H]2CN1C[C@@H](O)[C@H](Cc1ccccc1)NC(=O)[C@H](CC(N)=O)NC(=O)c1ccc2ccccc2n1`, in test [1], the Potency result is “inactive”. For the same compound, the Potency in test [2] was 12.8 µM (active).

With `O=C(O)CCC(=O)C(=O)O`, the Potency entry in test [1] and in test [2] was “inactive” each time.

Turning to `CC(C)=O`, the Potency result in test [1] and in test [2] was “inactive” throughout.

Take `CN(C)CCCN1c2ccccc2C(C)(C)c2ccccc21`: the Potency in test [1] is 28.7 µM (active). The Potency entry in test [2] and in test [3] was “inactive” each time.

Take `COC(F)(F)C(Cl)Cl`: the Potency result in test [1], in test [2] and in test [3] was “inactive” each time.

As for `CC[N+](C)(C)Cc1ccccc1Br`, the Potency result in test [1], in test [2] and in test [3] was “inactive” in each case.

For `O=C1CSC2(CCN(CCCN3c4ccccc4Sc4ccc(Cl)cc43)CC2)N1`, the Potency in test [1] and in test [2] was 32.2 µM (active) throughout. Also, the Potency result in test [3] was “inactive”.

Turning to `O=S(=O)(O)O`, the Potency entry in test [1], in test [2] and in test [3] was “inactive” throughout.

As to `CN1Cc2c(N)cccc2C(c2ccccc2)C1` (configuration not stated), the Potency result in test [1], in test [2] and in test [3] was “inactive” in each case. Besides, the Potency in test [4] is 12.6 µM (active). For the same compound, the call in test [5], in test [6] and in test [7] was inactive.

On to `CC(NNC(=O)c1ccccc1)c1ccccc1` (configuration not stated), for which the Potency entry in test [1], in test [2] and in test [3] was “inactive” in each case.

As for `CCCCC(CC)COC(=O)CC(C(=O)OCC(CC)CCCC)S(=O)(=O)O` (configuration not stated), the Potency result in test [1], in test [2] and in test [3] was “inactive” in each case.

In the case of `O=CCCCC=O`, the Potency entry in test [1], in test [2] and in test [3] was “inactive” each time.

With `CCOc1ccc2c(c1)C(C)=CC(C)(C)N2`, the Potency entry in test [1], in test [2] and in test [3] was “inactive” throughout.

For `CC(C)(C)C(=O)OCOC(=O)[C@@H]1N2C(=O)[C@@H](N=CN3CCCCCC3)[C@H]2SC1(C)C`, the Potency result in test [1] and in test [3] was “inactive” throughout.

The values are drawn from PubChem BioAssay (NCATS).
